# Experimental data reported in PubChem BioAssay (NCATS).
# Results filed as inconclusive are left out. Activity calls are given as the source filed them. Unless noted, calls follow the shape of the full dose curve.
# Tests used:
# [1] = Primary qHTS for Huh7 cytotoxicity: counterscreen for inhibitors of MERS-S pseudotyped particle cell entry (AID 1479147); details: outcome: dose series up to 57.1 µM unless noted
# [2] = Primary qHTS for Vero E6 cytotoxicity: counterscreen for inhibitors of SARS-S pseudo-typed particle cell entry (AID 1479150); details: outcome: dose series up to 57.1 µM unless noted; also: % is scaled to controls: 0 for no effect and ±100 for the full control effect
# [3] = Primary qHTS to identify inhibitors of SARS-CoV-2 cell entry (AID 1645846); details: SARS-CoV-2 pseudovirus cell entry assay, luminescence; activity change, negative = inhibition: at 57.1 µM (top of the series) unless noted; also: nearly all actives have a fitted effect of over 45% in size; also: potency is read from the fitted curve at half-maximal effect
# Procedure, shortened: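 HEK293-ACE2 (Expi293F, stable hACE2), 1500 cells/well, o/n 37C; cpd 23 nL pin, 1 h; MLV-PP w/ SARS-CoV-2-S (Wuhan-Hu-1, Δ19 C-term); 48 h 37C; Bright-Glo luminescence; normalized vs S-PP and bald PP.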
# [4] = Confirmatory qHTS to identify inhibitors of SARS-CoV-2 cell entry (AID 1645844); also: potency is read from the fitted curve at half-maximal effect; nearly all actives have a fitted effect of over 45% in size
# Procedure, shortened: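 HEK293-ACE2, overnight seeding; cpd 1 h, 37C/5% CO2; + SARS-CoV-2-S MLV PP (Wuhan-Hu-1, ΔC19); 48 h; Bright-Glo luminescence. Data normalised to S PP and bald PP wells.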
# [5] = Cytotoxicity counterscreen for inhibitors of SARS-CoV-2 cell entry (AID 1645845); details: outcome: dose series up to 57.1 µM unless noted; also: % is scaled to controls: 0 for no effect and ±100 for the full control effect; nearly all actives have a fitted effect of over 50% in size
# Procedure, shortened: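 Counterscreen run in the same HEK293-ACE2 line as the pseudotyped-particle entry assay, without particles. Viability after 48 h at 37 C was read as ATP luminescence, scaled between cell-containing and cell-free wells.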
# [6] = VSVG counterscreen qHTS to identify inhibitors of SARS-CoV-2 cell entry (AID 1645847); also: potency is read from the fitted curve at half-maximal effect; nearly all actives have a fitted effect of over 65% in size
# Procedure, shortened: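 Expi293F/hACE2 cells, overnight plating; cpd 1 h, 37C/5% CO2; + VSV-G PP (MLV pseudotyping), 48 h; supernatant removed, Bright-Glo luciferase read. Norm: VSV-G PP and bald PP wells.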
# [7] = NCATS anti-infectives library activity on HEK293 viability as a counter-qHTS vs the C. elegans viability qHTS (AID 1745854; active = well fitted curve in the direction sought with a large enough effect; an effect the other way counts as inactive or inconclusive; also: potency is read from the fitted curve at half-maximal effect)
# Procedure, shortened: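 CellTiter-Glo luminescence, read on a CCD imager, scored viability of HEK293 cells after 24 hr compound exposure at 37C. Library tested in several concentrations, 1:5 steps, up to 41.7 uM; digitonin served as control.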
# [8] = NCATS anti-infectives library activity on the primary C. elegans qHTS viability assay (AID 1745855); also: potency is read from the fitted curve at half-maximal effect
# Procedure, shortened: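 Titration-based screen in worms: eggs hatched overnight in M9, L1 larvae fed TOP10 capsules in S medium with compound, incubated 21 °C for 7 days; fluorescent objects gated by size and intensity at days 0, 3 and 7.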
# [9] = molecular target: Calcium and integrin-binding protein 1 (Homo sapiens) (UniProt Q99828); experiment: Primary qHTS for Identification of Calcium Integrin Binding Protein 1 (CIB1) Competitor (AID 1508620; active = well fitted curve in the direction sought with a large enough effect; an effect the other way counts as inactive or inconclusive;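 also: GST tagged CIB1 binding a fluorescein labelled alphaIIb integrin peptide tracer; top concentration of the series differs between compounds; % is scaled to controls: 0 for no effect and ±100 for the full control effect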)
# Calcium and integrin-binding protein 1 (Homo sapiens), sequence (Q99828 whole entry, looked up): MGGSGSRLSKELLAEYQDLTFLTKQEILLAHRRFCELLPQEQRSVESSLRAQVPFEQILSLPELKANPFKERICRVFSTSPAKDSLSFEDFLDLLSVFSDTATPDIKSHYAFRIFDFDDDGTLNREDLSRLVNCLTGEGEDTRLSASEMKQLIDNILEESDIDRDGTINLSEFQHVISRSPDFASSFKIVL
# Procedure, shortened: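 Fluorescence polarization competition: GST-tagged CIB1 (1 uM final) preincubated with compound 15 min at room temperature, then FITC-labelled alphaIIb peptide (100 nM final) added. After 15 min at room temperature, polarization read at Ex 480/Em 540.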
# [10] = Primary qHTS for small molecule stabilizers of the endoplasmic reticulum resident proteome: Secreted ER Calcium Modulated Protein (SERCaMP) assay (AID 1508630; active = well fitted curve in the direction sought with a large enough effect; an effect the other way counts as inactive or inconclusive; also: % is scaled to controls: 0 for no effect and ±100 for the full control effect)
# Procedure, shortened: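 The SH-SY5Y reporter protocol was run at 3 concentrations up to 38.3 uM (primary) or 11 concentrations (follow-up): 16 h compound, 100 nM thapsigargin for 4 h, then extracellular luciferase luminescence.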
# [11] = tested on: HIV-1 nucleocapsid protein NCp7 (binding to TG oligonucleotide); experiment: HIV Nucleocapsid (AID 346; call rule not given here;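 also: potency is read from the fitted curve at half-maximal effect; potency is for inhibitors that block NC binding and lower polarization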); details: HIV-1 NC / fluorescein-TGTGTGTG probe, fluorescence polarization
# Procedure, shortened: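 Fluorescence polarization readout: labelled TG4xF oligo (10 nM) with 100 nM nucleocapsid protein, high-salt (250mM NaCl) Hepes pH 7.5 buffer containing zinc and fresh reducing agents. Compounds added by pin tool; incubation 1 hr, room temperature.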
# [12] = molecular target: Lysosomal acid glucosylceramidase (Homo sapiens) (UniProt P04062); experiment: Glucocerebrosidase-p2 (AID 348; in the data active = potency below about 10 µM; also: potency is read from the fitted curve at half-maximal effect); details: purified GBA, blue fluorogenic substrate, 40 min
# Lysosomal acid glucosylceramidase (Homo sapiens), sequence (P04062 whole entry, looked up): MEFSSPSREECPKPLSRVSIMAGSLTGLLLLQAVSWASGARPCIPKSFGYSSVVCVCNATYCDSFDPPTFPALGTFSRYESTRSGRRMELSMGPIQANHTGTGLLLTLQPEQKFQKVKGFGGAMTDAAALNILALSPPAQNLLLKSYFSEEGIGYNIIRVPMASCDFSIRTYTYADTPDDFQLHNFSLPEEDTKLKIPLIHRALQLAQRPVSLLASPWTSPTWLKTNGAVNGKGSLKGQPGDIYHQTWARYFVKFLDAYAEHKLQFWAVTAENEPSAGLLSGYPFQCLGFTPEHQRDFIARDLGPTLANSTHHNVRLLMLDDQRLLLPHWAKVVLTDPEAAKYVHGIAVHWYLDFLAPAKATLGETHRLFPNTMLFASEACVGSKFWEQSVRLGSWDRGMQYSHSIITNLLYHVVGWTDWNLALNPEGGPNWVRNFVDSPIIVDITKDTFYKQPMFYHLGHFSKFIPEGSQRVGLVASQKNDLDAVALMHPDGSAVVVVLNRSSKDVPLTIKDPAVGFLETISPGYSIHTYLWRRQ
# Procedure, shortened: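 Normal human glucocerebrosidase (0.2 nM) with blue fluorogenic substrate (80 uM final) in citrate/phosphate pH 5.9 with 10mM sodium taurocholate, 0.01% tween-20; 40 min RT, NaOH/glycine stop; fluorescence Ex 365/Em 440; AC50 from a titration from 0.6 nM upwards.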
# [13] = AP1 Signaling Pathway (AID 357; active = well fitted curve in either direction with a large enough effect, not every such curve was filed as active;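 also: ME-180 reporter cells stimulated with EGF at its EC50 level; % is scaled to controls: 0 for no effect and ±100 for the full control effect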)
# Procedure, shortened: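 Cells are seeded overnight, exposed to compound titrations and an EC50 level of EGF for 5 hours at 37 °C, then loaded with CCF4 dye for 2.5 hours. Beta-lactamase activity under the AP-1 element is read as a blue/green ratio.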
# [14] = molecular target: Cytochrome P450 1A2 (Homo sapiens) (UniProt P05177); experiment: p450-cyp1a2 (AID 410);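 also: -100% = full effect of reference inhibitor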
# Cytochrome P450 1A2 (Homo sapiens), sequence (P05177 whole entry, looked up): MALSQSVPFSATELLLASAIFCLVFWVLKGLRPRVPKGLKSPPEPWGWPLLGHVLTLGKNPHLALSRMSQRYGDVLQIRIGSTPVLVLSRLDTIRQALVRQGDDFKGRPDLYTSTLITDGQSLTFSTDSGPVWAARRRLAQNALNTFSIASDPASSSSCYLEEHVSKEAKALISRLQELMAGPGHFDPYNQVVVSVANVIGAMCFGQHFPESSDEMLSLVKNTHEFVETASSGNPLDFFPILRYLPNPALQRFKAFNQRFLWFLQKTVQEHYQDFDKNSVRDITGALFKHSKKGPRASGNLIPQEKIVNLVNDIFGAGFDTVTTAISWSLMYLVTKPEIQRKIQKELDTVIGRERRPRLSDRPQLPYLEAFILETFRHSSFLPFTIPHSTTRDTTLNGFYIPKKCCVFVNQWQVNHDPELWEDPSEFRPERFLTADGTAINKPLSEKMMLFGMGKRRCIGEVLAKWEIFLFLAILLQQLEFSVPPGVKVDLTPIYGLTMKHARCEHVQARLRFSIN
# Procedure, shortened: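 20nM CYP1A2, 100uM Luciferin-ME (=Km), 100mM KPO4; cpd 10 min RT; +NADPH regen, 60 min RT; stop/detect 20 min; luminescence. Normalized to furafylline 57 uM = full inhibition.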
# [15] = Stat Signaling Pathway (AID 446; active = well fitted curve in either direction with a large enough effect, not every such curve was filed as active)
# Procedure, shortened: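 Compound effects on IL-6-induced STAT reporter activity were measured in ME-180 cells. After overnight culture, cells were co-treated with 40 pM IL-6 for 5 hrs before beta-lactamase substrate loading at room temperature.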
# [16] = molecular target: Glucocorticoid receptor (Homo sapiens) (UniProt P04150); experiment: GR-EFC Redistribution (AID 451); details: CHO-K1 GR-EFC translocation, beta-gal luminescence, 2 h; also: potency is read from the fitted curve at half-maximal effect
# Glucocorticoid receptor (Homo sapiens), sequence (P04150 whole entry, looked up, the tested form may be a part): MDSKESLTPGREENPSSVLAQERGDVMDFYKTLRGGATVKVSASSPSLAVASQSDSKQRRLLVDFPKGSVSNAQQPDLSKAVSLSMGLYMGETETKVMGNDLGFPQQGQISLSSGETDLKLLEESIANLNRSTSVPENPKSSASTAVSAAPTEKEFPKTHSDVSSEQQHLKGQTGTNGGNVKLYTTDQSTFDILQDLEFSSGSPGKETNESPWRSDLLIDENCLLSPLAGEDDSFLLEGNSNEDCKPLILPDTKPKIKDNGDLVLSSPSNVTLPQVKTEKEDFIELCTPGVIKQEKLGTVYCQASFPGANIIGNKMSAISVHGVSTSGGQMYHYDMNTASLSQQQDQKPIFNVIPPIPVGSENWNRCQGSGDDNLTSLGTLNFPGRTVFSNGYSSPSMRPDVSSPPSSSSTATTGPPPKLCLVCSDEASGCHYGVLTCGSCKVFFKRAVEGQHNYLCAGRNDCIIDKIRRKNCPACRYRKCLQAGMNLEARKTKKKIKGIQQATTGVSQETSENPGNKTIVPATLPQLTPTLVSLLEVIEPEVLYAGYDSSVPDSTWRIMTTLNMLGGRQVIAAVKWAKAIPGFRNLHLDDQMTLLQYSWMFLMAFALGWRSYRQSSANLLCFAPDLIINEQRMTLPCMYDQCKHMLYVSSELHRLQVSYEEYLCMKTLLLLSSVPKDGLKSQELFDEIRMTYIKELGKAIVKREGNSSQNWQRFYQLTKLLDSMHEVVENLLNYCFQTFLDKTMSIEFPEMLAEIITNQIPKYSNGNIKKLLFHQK
# Procedure, shortened: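 CHO-K1 cells expressing nuclear EA and GR-ED fragments of b-gal; compounds titrated up to 46 uM final, 2 h at 37 C. GR nuclear translocation read as complemented b-gal luminescence after 1 h RT detection.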
# [17] = qHTS Assay for Lipid Storage Modulators (AID 1519); details: Drosophila S3 cells, BODIPY lipid droplet/cell ratio, laser cytometry, cells loaded with oleic acid
# Procedure, shortened: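 Cells seeded at 5,000 per well were treated with compounds over a concentration series and loaded with oleic acid (400 uM, as added). Lipid droplet fluorescence (488 nm excitation, 500-530 nm channel) was read by laser-scanning cytometry and normalized to 20 uM Triacsin C.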
smiles,measurement,setting,value
CC(=O)O[C@]1(C(C)=O)CC[C@H]2[C@@H]3C=C(C)C4=CC(=O)CC[C@@H]4[C@H]3CC[C@@]21C,Potency,[1],inactive
same,Potency,[2],inactive
same,"activity change, negative = inhibition",[3],-20%
O=C(CCCN1CCC(n2c(=S)[nH]c3ccccc32)CC1)c1ccc(F)cc1,Potency,[2],inactive
CC(=O)Oc1cc(C)c(OC(C)=O)c2ccccc12,Potency,[2],inactive
same,Potency,[3],31.6 µM (active)
Cc1cc(-n2c(=O)[nH]c(=O)n(C)c2=O)ccc1Oc1ccc(S(=O)(=O)C(F)(F)F)cc1,Potency,[1],inactive
same,Potency,[3],17.8 µM (active)
COc1cc([C@@H]2c3cc4c(cc3[C@@H](O[C@@H]3O[C@@H]5CO[C@@H](C)O[C@H]5[C@H](O)[C@H]3O)[C@H]3COC(=O)[C@H]23)OCO4)cc(OC)c1OP(=O)(O)O,Potency,[1],inactive
same,Potency,[4],0.541 µM (active)
same,Potency,[5],inactive
same,Potency,[3],3.55 µM (active)
CC[C@H](NC(=O)[C@H](CS(=O)(=O)CC1CC1)N[C@@H](c1ccc(F)cc1)C(F)(F)F)C(=O)C(=O)NC1CC1,Potency,[6],10.8 µM (active)
Cc1cccc(/C=N/Nc2cc(N3CCOCC3)nc(OCCc3ccccn3)n2)c1,Potency,[6],7.64 µM (active)
OC1CCC(Oc2cccc3cnc(Nc4ccc5nc[nH]c5c4)nc23)CC1 (stereo unspecified),Potency,[4],0.482 µM (active)
same,Potency,[6],0.341 µM (active)
COC(=O)[C@]1(C)CC[C@]2(C)CC[C@]3(C)C4=CC=C5C(=CC(=O)C(O)=C5C)[C@]4(C)CC[C@@]3(C)[C@@H]2C1,Potency,[7],1.12 µM (active)
same,Potency,[8],9.16 µM (active)
COC(=O)c1nc(-c2cccc3ccccc23)oc1OC,outcome,[9],inactive
CCOc1ccc(CCNC(=O)c2ccc(Oc3ccccc3)cc2)cc1OCC,outcome,[9],inactive
CC(=O)O[C@@H]1C[C@@]2(C)C(c3ccoc3)C[C@H]3O[C@]32[C@]2(C)C(=O)C(O)=C3C(C)(C)C(=O)C=C[C@]3(C)C12 (stereo partly specified),outcome,[10],inactive
COC(=O)N1CCC2(CCCN(C)C2)CC1,Potency,[11],> 20 µM (inactive)
same,Potency,[12],> 11.4 µM (inactive)
same,outcome,[13],inactive
same,Potency,[14],inactive
same,outcome,[15],inactive
same,Potency,[16],> 46 µM (inactive)
same,"activity change, negative = inhibition",[17]; at 57.5 µM (top of the series),0.789% (inactive)
same,max response,[17]; measured here: cell count channel max response,6.44%
same,max response,[17]; measured here: lipid channel max response,8.69%
same,outcome,[10],inactive
